Where a name gives a salt, the structure may show the parent alone.

For the test, the system named is Haemophilus parainfluenzae. Nature of the test: growth AUC normalised to DMSO control (fraction of control); higher = less growth inhibition, active = hit call of the paper. The following applies: 20 µM. A digest of the protocol: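 Three biological replicates were carried out, with OD578 read hourly for 24 h. Before inoculation at a starting OD578 of 0.01, pathogens were passaged anaerobically twice; plates were pre-reduced mGAM containing 20 μM compound and 1% DMSO, sealed with breathable membranes, and the Haemophilus parainfluenzae medium carried added hemin and NAD. Area under each growth curve was calculated by the trapezoidal rule up to the exponential-to-stationary transition and normalised to DMSO controls on the same plate.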
`O=C1CN(/N=C/c2ccc([N+](=O)[O-])o2)C(=O)N1` [Nitrofurantoin]: the “growth AUC normalised to DMSO control” value was 0.369 (active).
Under `COCCc1ccc(OCC(O)CNC(C)C)cc1` (stereo not drawn) [Metoprolol-(+)-tartrate salt] stands 0.952 (inactive); under `OCCN1CCN(CC/C=C2/c3ccccc3Sc3ccc(Cl)cc32)CC1` [Zuclopenthixol dihydrochloride], 0.916 (inactive); under `CC(C)NC[C@@H](O)COc1ccc(CC(N)=O)cc1` [(R,+) Atenolol], 0.98 (inactive).
For `C[C@H]1C[C@@H]2[C@H]([C@@H](O)C[C@@]3(C)[C@H]2CC[C@]3(O)C(=O)CO)[C@@]2(C)C=CC(=O)C=C12` [Methylprednisolone, 6-alpha] the value was 0.996 (inactive).
Under `COC(=O)C1=C(C)NC(C)=C(C(=O)OC(C)C)C1c1cccc2nonc12` (stereo not drawn) [Isradipine] stands 1.02 (inactive).
With `Cc1cccc(C)c1OCC(C)N` (stereo not drawn) [Mexiletine hydrochloride], the “growth AUC normalised to DMSO control” value was 1.02 (inactive).
In the case of `CCCc1nc(C)c2c(=O)nc(-c3cc(S(=O)(=O)N4CCN(CC)CC4)ccc3OCC)[nH]n12` [Vardenafil], the “growth AUC normalised to DMSO control” value was 1.03 (inactive).

(Values after the supplement of paper PMC12350171.)
